# The list is not random: actives were taken first. Their share in the collection is about 10%.
# FLuc inh: blocks purified firefly luciferase enzyme activity; Potency, µM (highest dose often 115 µM), usual class: inhibitors; AID 1347043; 76,000 compounds, 2.5% hits; purified P. pyralis luciferase, luminescence, biochemical; further: nearly all actives have a fitted effect of over 65% in size
# Target sequence (P08659 whole entry, looked up): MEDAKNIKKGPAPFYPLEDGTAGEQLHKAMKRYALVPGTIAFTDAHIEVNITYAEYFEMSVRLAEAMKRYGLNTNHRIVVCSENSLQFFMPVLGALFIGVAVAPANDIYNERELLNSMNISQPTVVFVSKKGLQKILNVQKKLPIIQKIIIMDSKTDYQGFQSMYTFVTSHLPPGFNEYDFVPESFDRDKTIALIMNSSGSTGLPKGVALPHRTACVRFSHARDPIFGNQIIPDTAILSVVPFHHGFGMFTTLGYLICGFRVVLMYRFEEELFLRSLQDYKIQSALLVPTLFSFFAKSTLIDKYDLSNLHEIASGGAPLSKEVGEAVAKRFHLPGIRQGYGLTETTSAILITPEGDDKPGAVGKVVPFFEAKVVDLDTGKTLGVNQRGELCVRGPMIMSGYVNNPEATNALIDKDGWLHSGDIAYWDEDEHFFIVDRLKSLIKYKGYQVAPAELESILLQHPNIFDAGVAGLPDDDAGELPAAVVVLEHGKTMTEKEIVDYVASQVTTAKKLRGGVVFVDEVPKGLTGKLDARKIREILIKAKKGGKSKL
#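 FLuc 10nM, D-luciferin 10uM, ATP 10uM, Mg acetate 10mM, Tris acetate pH 7.5, Tween/BSA; cpd qHTS; enzyme added last; CCD luminescence.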
# GPT2 inh: blocks human glutamate pyruvate transaminase 2; Q8TD30; Recombinant GPT2, coupled pyruvate oxidase/HRP Amplex Red fluorescence; Potency, µM (titrated, usually from 57.7 µM), inactives show at the highest dose activity change, negative = inhibition, usual class: inhibitors; 100,000 compounds, 0.25% hits; further: nearly all actives have a fitted effect of over 60% in size
#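 GPT2 10ng/uL, a-KG 250uM, L-Ala 2mM, HEPES pH7.5 + 0.0001% Tween; 30 min RT. Then Amplex mix (PO/HRP/ThPP), 30 min RT dark, fluorescence. AOA 50uM used as positive control.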
# 3T3 cytotox: cytotoxic compounds in NIH 3T3 cells; NIH 3T3 viability, CellTiter-Glo ATP luminescence, 48-72 h; Potency, µM (doses to about 96.7 µM), without a hit: top-dose activity change, negative = cytotoxicity, actives largely listed as inhibitors; 94,000 compounds, 4.3% hits; AID 1345082; further: nearly all actives have a fitted effect of over 55% in size
#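 Viability of NIH 3T3 cells after 48 or 72 hr compound treatment at 37 °C was assessed by CellTiter-Glo, with luminescence imaged following a 10 min room-temperature step.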
# NPR1 antag: blocks ANP-stimulated signaling of human Npr1 receptor. Potency, µM (top dose mostly 46.3 µM), for the others: at the top dose activity change, negative = inhibition, actives largely listed as inhibitors. HEK293 hNpr1 GloSensor cGMP, ANP-stimulated luminescence. 76,000 compounds, 1.6% hits; calls by dose curve; further: nearly all actives have a fitted effect of over 60% in size
#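 HEK293 cells stably expressing human Npr1 and cGMP GloSensor pGS-40F, loaded 2 h with 2% GloSensor reagent, given compound 30 min at room temperature. Luminescence read before and 20 min after 0.1 nM hNppA.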
# HEK cytotox: kills HEK 293 cells. AID 1345083. 94,000 compounds, 6.6% hits. HEK 293 viability, ATP luminescence (CellTiter-Glo), 48-72 h. Potency, µM (highest dose often 115 µM), inactives show top-dose activity change, negative = cytotoxicity, usual class: inhibitors; further: nearly all actives have a fitted effect of over 60% in size
#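 Read-out: CellTiter-Glo ATP luminescence. Cells: HEK 293, 250 cells/well. Exposure: 48 or 72 hr, 37 degree Celsius.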
# Starred values were filed as active, the others as inactive; i = inactive; ? = inconclusive; . = not tested or not shown; ! = repeats disagree; [ ] = remark or other dose. Unless noted, the call rests on the fitted dose curve; in most records, active means well fitted curve in the direction sought with a large enough effect; inconclusive means small, poorly fitted or top-dose-only effect, or another doubt; inactive means no such curve, though single readings can be large; an effect the other way counts as inactive or inconclusive. On the % scale 0 is the no-effect control and ±100 the full control effect; potency means the concentration at half of the fitted maximal effect.
SMILES,FLuc inh,GPT2 inh,3T3 cytotox,NPR1 antag,HEK cytotox
CN(C)c1cccc(C(=O)NC2CCN(c3cc(-c4ccc(F)cc4)[nH]n3)CC2)c1,35.5µM*,i,?,?,?
COc1ccc(CNC(=O)C[C@@H]2C[C@@H](C(C)C)[C@H](CNC(=O)c3ccc(C#N)cc3)C=C2C)cc1,i,-1.1%,?,-9.5%,?
CC(=O)N1CC(CN2C(=O)c3c(c(C)nn3-c3ccccc3)C2C2CC2)C1 (centres undefined),.,.,22.4µM*,.,?
CC1(c2ccccc2)N(Cc2ccccc2)C(=O)OC12CCN(C(=O)CN1CCOCC1)CC2 (centres undefined),i,0.0%,14.1µM*,-4.5%,3.9%
CCc1nc(-c2c3n(c(=O)n(Cc4cccc(C#N)c4)c2=O)CCCCC3)no1,i,i,-12.2%,2.6%,14.3%
O=C(NCCc1cccs1)C1CCN(C(=O)c2ncn3c2COC(c2ccc(F)cc2)C3)CC1 (centres undefined),i,-4.7%,i,-1.9%,-2.1%
O=C(NCc1cccc(Cl)c1)[C@@H]1CCCN1c1nccc(Nc2ccccc2Cl)n1,.,i,?,.,35.5µM*
O=C(c1ccc(Oc2ccc(CN3CCCC3)cc2F)nc1)N1CCCCC1,i,-2.5%,-19.9%,?,?
O=C(c1cccc(Cl)c1)N1Cc2ccccc2CC2(CCCN2Cc2ccncc2)C1 (centres undefined),.,i,?,.,?
COc1ccc(-n2c(=O)c3c(n2Cc2ccccc2)CN(C(=O)c2cccc(O)c2)CC3)cc1,i,-7.3%,?,3.5%,-4.0%
N#Cc1cccnc1-c1ccc(C(=O)N2CCC(NC(=O)c3ccc(C(F)(F)F)cc3)CC2)cc1,.,i,?,.,?
Cc1ccc(C(=O)N2CCC(CCC(=O)NCCc3c[nH]c4ccccc34)CC2)cc1,31.6µM*,0.6%,?,-24.1%,?
Cn1cc(CN2CC[C@H](c3nc4ccccc4[nH]3)C2)c2ccccc21,i,-14.8%[88.5 µM],?,-14.7%[70.6 µM],50.1µM*
O=C1Nc2ccc(-c3cccc(C(F)(F)F)c3)cc2C(=O)N2CCN(C(=O)C3CCNCC3)C[C@H]12,i,-3.5%,-20.9%,3.5%,-13.7%
N#Cc1ccc(CN2CCCCCCNC(=O)[C@@H]3CCC[C@@H]32)cc1,i,i,-25.6%,-12.3%,?
COCCCNC(=O)C1CCN(c2ccnc3ccnn23)CC1,.,i,-26.6%[138 µM],.,-16.1%[172 µM]
O=C(NCc1ccccc1)c1cnc2n1CCN(Cc1ccccc1F)CC2,i,3.1%[88.5 µM],?,-8.4%[70.6 µM],28.2µM*
CN1CCC(OC2CCN(C(=O)c3ccccc3)CC2)CC1,i,4.2%,-4.9%,-5.2%,1.9%
C[C@]1(CO)[C@H]2Cc3sc(NC(=O)c4ccc(F)cc4)nc3[C@@H](CC(=O)NC3CCCCC3)[C@]2(C)CC[C@H]1O,i,4.3%,?,-0.8%,?
Cc1ccc(C2=NC3(CCN(C(=O)c4ccoc4)CC3)ON2)cc1,31.6µM*,-4.2%,-5.2%,-18.4%,-1.9%
O=C(NCc1cccnc1)c1ccc2nnc(-c3ccoc3)n2c1,.,i,3.0%[138 µM],.,i
COc1ccc(-c2cc(N3CCCC(NC(=O)CCc4ccccc4OC)C3)n[nH]2)cc1 (centres undefined),i,-18.9%,?,-4.4%,39.8µM*
COc1ccc(-c2cccc(C(=O)N3CCN(C(=O)Cc4ccccc4)CC3)c2)nn1,.,.,-29.6%,.,-3.6%
CC1CCCCN1CCCNC(=O)c1cc2c(s1)CN(C1CCCC1)C2 (centres undefined),?,i,?,-3.7%,79.4µM*
CCOC(=O)c1cccc(NC(=O)c2c(C)oc3ccn(Cc4ccc(F)cc4)c(=O)c23)c1,i,-11.3%,?,-5.0%,39.8µM*
SMILES,FLuc inh,GPT2 inh,3T3 cytotox,NPR1 antag,HEK cytotox
COCCNC(=O)c1ccc(OC2CCN(CCC(C)c3ccc(C)o3)CC2)c(Cl)c1 (centres undefined),i,?,?,1.2%,89.1µM*
COc1ccc(-c2cc(-c3cccnc3)c3cncn3c2)cc1OC,i,-12.7%[88.5 µM],35.5µM*,-0.2%[70.6 µM],?
Cc1nn(-c2ccccc2)c2c1C(C(C)C)N(C1CN(C(=O)C3CC3)C1)C2=O (centres undefined),.,.,-23.9%,.,-9.3%
CCCCn1c(=O)c(C(=O)N2CCN(C(=O)c3ccccc3F)CC2)nc2cccnc21,.,i,?,.,-6.6%
COCC1CN(C2CCC2)CC12CCN(S(=O)(=O)c1cccnc1)CC2 (centres undefined),i,i,?,-15.0%,?
Cc1ccc(C(=O)N2CCCN(c3ccc4nnc(C5CC5)n4n3)CC2)cc1,.,.,-20.9%,.,-12.7%
COc1ccccc1-n1c(=O)c(C(=O)N2CCN(C(=O)c3ccc(F)cc3)CC2)nc2cccnc21,.,i,-15.2%,.,-8.9%
COCC(=O)N1CCCC(C(=O)N2CCC(N3CCOCC3=O)CC2)C1 (centres undefined),.,i,2.4%,.,i
CCn1cc(-c2ccc(Cl)cc2)cc1C(=O)NCC1CCCO1 (centres undefined),?,3.5%,-14.6%,-2.6%,?
CCC1CN(C(=O)c2ccc3nc(-c4ccccc4)cn3c2)CCN1C(C)C (centres undefined),?,2.9%,1.1%,3.3%,?
CC(C)(C)CC(=O)Nc1nc2c(s1)C[C@@H]1[C@](C)(CO)[C@H](O)CC[C@@]1(C)[C@@H]2CC(=O)NC1CCCCC1,i,i,79.4µM*,-0.8%,?
N#Cc1ccc(C(=O)N2CCC(n3cc(-c4nc(-c5ccccc5)no4)nn3)C2)cc1 (centres undefined),?,i,?,?,?
Cc1noc(C)c1CN1C[C@H]2[C@H](C1)[S+](=O)([O-])C(C)(C)C(=O)N2CCOc1ccccc1,i,-15.9%,39.8µM*,0.8%,-17.1%
COc1cccc(C(=O)N2CCC3(CC2)CC(c2cccc(C(F)(F)F)c2)=NO3)c1,.,.,?,.,44.7µM*
Cc1noc(C)c1-c1cc2cc(C(C)C)oc2c(-c2cccc(CO)c2)n1,i,-14.6%[88.5 µM],?,-12.9%[70.6 µM],70.8µM*
COc1ccc(-c2noc(Nc3cc(C)cc(C)c3)n2)cc1,?,i,?,-10.1%,?
CC(=O)N1CCN(C(=O)C2CCc3nnc(CN[S+](=O)([O-])c4ccccc4Cl)n32)CC1 (centres undefined),.,i,-10.2%,.,-2.6%
O=C(NCc1cccs1)c1ccc2nnc(-c3cc(C(F)(F)F)cc(C(F)(F)F)c3)n2c1,.,i,?,.,?
CCOC(=O)CNC(=O)c1ccc2c(c1)N(S(C)(=O)=O)CC2,i,-5.5%,i,-0.9%,11.7%
COc1ccc(C(=O)NC2CCCN(c3cc(-c4ccccc4)[nH]n3)C2)cc1OC (centres undefined),28.2µM*,-7.8%,-28.9%,-9.7%,?
N#Cc1cccc(NC(=O)N[C@H]2CO[C@H]3[C@@H]2OC[C@@H]3Nc2nccc(-c3cccc(F)c3)n2)c1,i,-1.7%,?,-18.3%,?
Cc1cc(CNC(=O)C(C)Cn2nc(C)nc2C)c2[nH]c(-c3ccccc3)c(C)c2c1 (centres undefined),20µM*,-10.3%,?,-18.9%,?
